A selection: hits, their analogues and other compounds. The true share with any hit is near 2.6%.
KLF5 inhibitor – kruppel-like factor 5 inhibition; DLD-1 KLF5 promoter-luciferase reporter, luminescence; inhibition, % at 5 µM; 290,000 tested, 0.23% active; AID 1700;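 active means inhibition above a per-plate limit of that plate's mean compound inhibition plus 3 SD, cut at about 60% in these data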;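 further: 0% = DMSO wells and 100% = LY294002 at 200 µM; higher means less KLF5 promoter-driven luciferase light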
Ba/F3 V617F tox – reduce viability of Ba/F3 cells dependent on JAK2V617F; Ba/F3 EpoR-JAK2V617F viability, ATP luminescence; inhibition, % at 5.6 µM; 220,000 tested, 1.1% active; AID 1446;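 active means inhibition above the campaign mean plus 3 SD over all tested compounds, cut at about 24% in these data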;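 further: cytokine-independent growth of Ba/F3 cells driven by EpoR plus mutant JAK2; 0% = DMSO-treated cells and 100% = JAK inhibitor I control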
BaF3 tox – counter-screen for JAK2V617F inhibitors: parental Ba/F3 viability inhibitors. CellTiter-Glo ATP luminescence. inhibition, % at 5.6 µM. 220,000 tested, 1.1% active. AID 1486;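 active means inhibition above a per-campaign cutoff, the mean inhibition of all tested compounds plus 3 SD, cut at about 27% in these data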;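 further: 0% = DMSO wells and 100% = JAK Inhibitor I control wells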
GPR7 antag – human neuropeptides B/W receptor 1 antagonism; 290,000 tested, 1.1% active; P48145; GPR7-expressing cells, fluorescence antagonist assay; inhibition, % at 4.4 µM; AID 1861; in the data active means inhibition above about 16%, passing the limit was not always enough;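 further: cells stimulated with the agonist NPW; 0% = agonist with vehicle and 100% = vehicle without agonist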
Target sequence (P48145 whole entry, looked up): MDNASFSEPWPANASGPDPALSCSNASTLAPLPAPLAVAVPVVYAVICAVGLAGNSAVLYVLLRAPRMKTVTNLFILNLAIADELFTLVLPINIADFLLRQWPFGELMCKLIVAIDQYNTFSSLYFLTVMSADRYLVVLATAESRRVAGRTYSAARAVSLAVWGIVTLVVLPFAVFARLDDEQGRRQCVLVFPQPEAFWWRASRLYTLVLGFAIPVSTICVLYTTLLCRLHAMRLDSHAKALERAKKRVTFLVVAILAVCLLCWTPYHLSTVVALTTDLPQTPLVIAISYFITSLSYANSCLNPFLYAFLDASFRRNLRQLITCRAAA
IEC-6 tox – IEC-6 cytotoxicity, counter-screen for KLF5 inhibitors | inhibition, % at 5 µM | 290,000 tested, 0.78% active | luminescence viability | AID 1825; in the data active means inhibition above about 22%;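 further: 0% = plate median of test compound wells and 100% = cytotoxic reference compound wells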
DNA FID counter – displaces DNA intercalator in HCV helicase counter-screen | DNA fluorescent intercalator displacement, fluorescence | inhibition, % at 7.9 µM | 290,000 tested, 0.17% active | AID 1845; in the data active means inhibition above about 37%;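 further: 0% = vehicle and 100% = reference compound; higher means more ethidium bromide displaced from hairpin DNA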
Starred values were filed as active, the others as inactive; . = no result shown.

SMILES | KLF5 inhibitor | Ba/F3 V617F tox | BaF3 tox | GPR7 antag | IEC-6 tox | DNA FID counter
CC(=O)c1ccc(N2CCN(C(=S)Nc3ccc(Oc4ccccc4)cc3)CC2)cc1 | 22 | 1 | 1 | 24* | 4 | -8
OC(c1cc(C(F)(F)F)nc2c(Cl)cc(Cl)cc12)C1CCCCN1 (configuration not stated) | -21 | 3 | 0 | 45* | 0 | 17
O=C(/C(=C(/[O-])c1ccccc1)[n+]1ccccc1)c1ccc([N+](=O)[O-])cc1 | -17 | 3 | 5 | -2 | 0 | -1
COc1ccc(OC)c(N/C(C)=C/C(=O)c2ccccc2)c1 | -32 | -2 | -1 | -9 | -16 | 5
CC(=O)Nc1ccc(S(=O)(=O)N2CCN(CC(=O)N3CCOCC3)CC2)cc1 | -13 | -1 | -1 | 20* | 2 | -2
Cc1c(C=O)c(=O)n(-c2ccccc2)n1-c1ccccc1 | -22 | -5 | 1 | 20* | -2 | -5
CC(C)Cn1c(N)c(C(=O)COC(=O)CC23CC4CC(CC(C4)C2)C3)c(=O)n(C)c1=O | -16 | 36* | 42* | 21* | 11 | -30
Cc1ccc2oc(=O)c(/C=C(\O)C(C)(C)C)nc2c1 | -17 | -2 | 2 | -2 | 0 | -3
O=[N+]([O-])c1ccccc1S(=O)(=O)Nc1ccc(S(=O)(=O)N2CCOCC2)cc1 | -6 | . | . | -1 | 6 | -5
CC(C)(C)N=C1SCC(C)(/C=N/O)S1 (configuration not stated) | -33 | 2 | 0 | -3 | 7 | -4
FC(F)Oc1ccc(-n2cc(-c3ccccc3)[n+]3c2CCCCC3)cc1 | -9 | 65* | 63* | 1 | -2 | 8
O=C(O)c1cccc(CN2C(=O)SC(Nc3ccccc3)C2=O)c1 (configuration not stated) | -58 | -3 | 6 | 3 | -3 | -5
CCCCN(CCNP(=O)(OCC)OCC)CP(=O)(OCC)OCC | 8 | -3 | -1 | 1 | 6 | -22
CCc1ccc(-n2c(SCC(=O)N3CCC(C(=O)O)CC3)nnc2-c2ccncc2)cc1 | -5 | -3 | 0 | -9 | 0 | -40
COc1ccccc1CN1CCC(CNS(=O)(=O)c2cc(-c3onc(C)c3C)ccc2OC)CC1 | -32 | . | . | 22 | 18 | 44*
COc1cccc(CNc2ccc(S(=O)(=O)Nc3nccs3)cc2)c1O | -4 | 5 | 7 | 17* | -2 | -12
COc1ccccc1NC(=O)C1CCCN(c2nc(C)cc(C)n2)C1 (configuration not stated) | -21 | 3 | 2 | 1 | 1 | -21
COCCn1cnc2cc(C)c(C)cc21 | 15 | 4 | 44* | -10 | 1 | -2
CCCCCCCCC(=O)NC(NC(=S)N1CCOCC1)C(Cl)(Cl)Cl (configuration not stated) | -9 | 2 | 6 | 19* | 1 | -20
COc1cc(NC(=O)c2ccccc2)cc(OC)c1 | -1 | -3 | 1 | 2 | 4 | -2
COc1cc(C2Nc3cccc4cccc(c34)N2)cc(OC)c1OC(C)=O | -6 | 0 | 40* | -3 | -2 | -12
CCn1nc(C)c(CN2CCCC(CO)(Cc3cccc(Cl)c3)C2)c1C (configuration not stated) | 10 | -1 | -3 | -6 | -4 | 11
CCOc1ccc(CNC(=O)CCn2c(=O)oc3ccccc32)cc1 | -18 | -1 | 1 | -5 | -7 | -4
O=C(Nc1nc2ccccc2s1)C1CCCO1 (configuration not stated) | -152 | -2 | 95* | -1 | -4 | -2
COc1ccc(N2CCN(C(=O)c3cc(N4C(=O)C5C6CCC(C6)C5C4=O)ccc3Cl)CC2)cc1 (configuration not stated) | -22 | 0 | 3 | 20* | -4 | -37
SMILES | KLF5 inhibitor | Ba/F3 V617F tox | BaF3 tox | GPR7 antag | IEC-6 tox | DNA FID counter
CCn1nc(C(=O)NCC(c2cccs2)N2CCOCC2)c2ccccc2c1=O (configuration not stated) | -17 | . | . | 4 | 0 | -28
FC(F)(F)c1ccc(NC(=S)NCc2ccccc2)cc1 | -24 | 0 | 4 | 24* | -1 | -2
Cc1noc(C)c1COc1cccc(C(=O)OC(C)C(=O)Nc2ccc3c(c2)OCO3)c1 (configuration not stated) | 21 | 0 | 3 | 19* | 1 | -24
CC(=O)c1cn(CC(=O)Nc2ccc(C)cc2C)c2ccccc12 | 9 | 25* | 39* | 7 | 2 | -7
O=c1sc2ccccc2n1CCOc1ccccc1 | -84 | 0 | 6 | 4 | -8 | -11
NC(=O)CN1C(=O)C(O)(CC(=O)/C=C\C=C\c2ccccc2)c2ccccc21 (configuration not stated) | -14 | 2 | 6 | 9 | -6 | -25
O=C(OCC1CCCN2CCCCC12)c1ccc2c(c1)OCO2 (configuration not stated) | -21 | -5 | -2 | -3 | 0 | 6
CC(=O)NS(=O)(=O)c1ccc(NC(=S)NC(=O)c2ccco2)cc1 | 0 | -1 | 4 | 3 | 0 | 5
c1cncc(CSc2ccc(-c3cccs3)nn2)c1 | -59 | 6 | 46* | 7 | 11 | -6
Cc1cc(C)c(NC(=O)CSc2nncn2-c2cccnc2)c(C)c1 | 0 | 0 | 4 | -6 | -10 | -5
FC(F)(F)c1cccc(NC(=S)NCc2ccc(Cl)cc2)c1 | 11 | 5 | 8 | 28* | 10 | -10
COc1ccc(Br)cc1C(C[N+](=O)[O-])c1c(N)n(C)c(=O)n(C)c1=O (configuration not stated) | -38 | 66* | 36* | 4 | -2 | -2
CNc1nc(-c2ccc3c(c2)CCN3C(=O)CC(C)(C)C)c(C)s1 | -13 | -2 | 7 | -14 | -2 | -15
COc1ccc(CCn2c(=N)c(C(=O)NCCN3CCOCC3)cc3c(=O)n4ccccc4nc32)cc1OC | 5 | . | . | -2 | -12 | 44*
Cc1cc(C(=O)CSc2nc3ccccc3c(=O)[nH]2)c(C)n1CC1CCCO1 (configuration not stated) | -111 | 35* | 40* | -5 | 4 | -32
CC(=O)Nc1ccc(C(=O)c2ccccc2)cc1 | -35 | 4 | 5 | 5 | 11 | -3
O=C(CCCn1c(=S)[nH]c2cc3c(cc2c1=O)OCO3)N1CCN(C2CCCCC2)CC1 | -36 | 3 | 0 | -4 | -1 | 7
Cc1cc(C(=O)NNC(=O)c2c(-c3c(Cl)cccc3Cl)noc2C)no1 | -33 | . | . | -9 | -4 | -11
COC(=O)c1nnn(-c2nonc2N)c1CSc1ccccn1 | -6 | 3 | 0 | 8 | 5 | -13
COCCNC(=O)C(OC(=O)c1ccco1)c1ccccc1F (configuration not stated) | -37 | . | . | -15 | 3 | -8
Brc1ccc2c(c1)C(C1=NCCN1)c1ccccc1CS2 (configuration not stated) | 59 | 74* | 66* | -3 | 67* | 5
CCOC(=O)C1(CC2CCCCO2)CCN(Cc2nccn2-c2cccc(C)c2)CC1 (configuration not stated) | -17 | -3 | -2 | 19* | 3 | -1
Nc1c(Cl)ncnc1NCCc1ccc(O)cc1 | -20 | 5 | 29* | -10 | 6 | 0
O=C(NCc1ccc2c(c1)OCO2)C1CC(c2ccc(Cl)c(Cl)c2)=NO1 (configuration not stated) | -11 | -4 | -1 | 4 | -4 | -2

High-throughput results (PubChem)
